CIT2 TOR yeast = yeast TOR pathway CIT2-GFP modulation; AID 2029; actives 0.065% (n = 320,000); GFP response vs DMSO, % at 10 µM; S. cerevisiae CIT2-GFP strain, flow cytometry, 3 h; 100 means same as DMSO wells;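 active = GFP response relative to DMSO above a set limit, near the screen mean plus 3 SD, cut at about 150% in these data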;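 note: ratio of well median GFP fluorescence to mean of DMSO wells on the plate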
MEP2 TOR yeast = modulators of TOR pathway MEP2-GFP in S. cerevisiae; S. cerevisiae MEP2-GFP strain, flow cytometry GFP, 3 h; 100% = DMSO control level; GFP response vs DMSO, % at 10 µM; actives 0.51% (n = 330,000); AID 2016;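 active = GFP response versus DMSO above a set limit, roughly screen mean plus 3 SD, cut at about 180% in these data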;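 note: median GFP fluorescence of the barcode-gated MEP2-GFP cells per well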
RPL19A TOR yeast = alters RPL19A-GFP fluorescence in TOR pathway yeast screen; S. cerevisiae RPL19A-GFP strain, flow cytometry, 3 h; stronger effect = lower value; percent response vs DMSO, % at 10 µM; AID 2025; actives 0.3% (n = 330,000);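 active = percent response vs DMSO below 50%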;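 note: median channel GFP fluorescence of the barcoded RPL19A-GFP strain; ratio of sample median GFP to plate DMSO average so 100% = DMSO; lower means less RPL19A-GFP as with rapamycin TOR inhibition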
AGP1-GFP MLPCN = alters AGP1-GFP fluorescence in TOR pathway yeast screen | actives 0.02% (n = 320,000) | GFP response vs DMSO, % at 10 µM | S. cerevisiae AGP1-GFP multiplex flow cytometry, 3 h; GFP as percent of DMSO wells;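 active = GFP response relative to DMSO above a set limit, near screen average plus 3 SD, cut at about 150% in these data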;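 note: median GFP channel fluorescence of the gated AGP1 strain per well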
LAP4 TOR yeast = alters LAP4-GFP fluorescence in TOR pathway yeast screen; S. cerevisiae LAP4-GFP multiplex, flow cytometry GFP, 3 h; median GFP as percent of DMSO wells; GFP response vs DMSO, % at 10 µM; actives 0.34% (n = 320,000); AID 2023;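 active = GFP response vs DMSO above a set limit, about the screen mean plus 3 SD, cut at about 150% in these data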
LAP4 cherry2 = yeast LAP4-GFP modulation, second cherry pick | S. cerevisiae LAP4-GFP strain, flow cytometry GFP, 3 h | shares compounds with LAP4 TOR yeast | actives 20% (n = 590) | GFP response vs DMSO, % at 10 µM;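 active = GFP signal as percent of the solvent control above about 150%, meaning raised reporter expression, limit read from the data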;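 note: ratio of well median GFP fluorescence to plate DMSO mean so 100% = DMSO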
MEP2 cherry2 = second confirmation of modulators of TOR reporter MEP2-GFP in yeast; shares compounds with LAP4 TOR yeast; S. cerevisiae MEP2-GFP strain, flow cytometry GFP, 3 h; GFP response vs DMSO, % at 10 µM; actives 10% (n = 590);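 active = GFP signal above 150% of the solvent control wells, that is a rise of more than half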;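 note: median channel GFP fluorescence of all gated yeast cells per well; ratio of median GFP to plate DMSO average so 100% = DMSO level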
RPL19A GFP CP2 = second confirmation of modulators of TOR reporter RPL19A-GFP in yeast. S. cerevisiae RPL19A-GFP strain, flow cytometry GFP, 3 h; stronger effect = lower value; 100% means same as DMSO wells. shares compounds with LAP4 TOR yeast. actives 3% (n = 590). GFP response vs DMSO, % at 10 µM;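 active = under 65% GFP response relative to DMSO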;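 note: median GFP channel fluorescence per well over the all cells gate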
CIT2 GFP CP2 = reconfirmed modulator of CIT2-GFP TOR reporter in yeast. shares compounds with LAP4 TOR yeast. S. cerevisiae CIT2-GFP strain, flow cytometry GFP, 3 h; DMSO control wells read 100%. GFP response vs DMSO, % at 10 µM. actives 8% (n = 590). AID 2624;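 active = GFP response vs DMSO above about 150%, limit read from the data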;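 note: median green fluorescence per well over all gated yeast cells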
AGP1 GFP CP2 = reconfirmed modulator of AGP1-GFP TOR reporter in yeast. S. cerevisiae AGP1-GFP strain, flow cytometry GFP, 3 h. AID 2643. shares compounds with LAP4 TOR yeast. percent response vs DMSO, % at 10 µM. 590 tested, under 10 active;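 active = over 150 percent of DMSO response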;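 note: median GFP channel fluorescence over all cells without mother daughter split; sample median GFP divided by mean DMSO control so 100% equals DMSO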
Yeast autofluor = yeast s288c autofluorescence artifact, counter-screen | fluorescence change (kMESF span) at 33 µM | 610 tested, under 10 active | shares compounds with LAP4 TOR yeast | S. cerevisiae s288c, 520 nm autofluorescence, flow cytometry, 3 h; stronger effect = higher value; zero means same as solvent-only cells;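 active = fluorescence span over the dose series, or activity score, above about 33, limit read from the data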
Yeast autofl DR = yeast s288c autofluorescence artifact in dose response | shares compounds with LAP4 TOR yeast | S. cerevisiae s288c parental, compound autofluorescence, flow cytometry, 3 h | fluorescence change (span) at 33 µM | 110 tested, under 10 active | AID 488829;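 active = fluorescence change span, or the activity score built from it, above 25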
TORC1 bypass gr = stops wildtype yeast growth while TORC1 bypass cells still grow | shares compounds with LAP4 TOR yeast | S. cerevisiae BY4741 spot growth rating, 48-72 h; stronger effect = lower value | growth rating (0-3) at 30 µM | 120 tested, under 10 active;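 active = growth rating at most 1 for wild type yeast while the TORC1 bypass strain still grows fully, rated 3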
The depositor's hits bear a star; nt = no result given; + = active, no number; [ ] = dose if it differs, or a comment. Shown are actives, neighbours in structure and some others; about 0.89% of the full set was active somewhere.

SMILES	CIT2 TOR yeast	MEP2 TOR yeast	RPL19A TOR yeast	AGP1-GFP MLPCN	LAP4 TOR yeast	LAP4 cherry2	MEP2 cherry2	RPL19A GFP CP2	CIT2 GFP CP2	AGP1 GFP CP2	others
O=C1c2sc3nc4ccccc4n3c2C(=O)N1c1ccccc1Cl	84	99	66	81	192*	138	158*	75	104	81	Yeast autofluor=1.9
Cc1[nH]c2ccccc2c1C(=O)COC(=O)c1ccc([N+](=O)[O-])s1	95	124	62	19	69	138	180*	77	143	70	Yeast autofluor=6.8
CCOc1cc(C2NC(=O)CCC2[N+](=O)[O-])cc(Br)c1OCC (configuration not stated)	98	103	106	97	89	nt	nt	nt	nt	nt
CCc1ccc2c(c1)C1(C(=O)N2)N2CCCC2C(C(=O)c2ccc3ccccc3c2)C12C(=O)Nc1ccccc12 (configuration not stated)	92	103	100	99	102	nt	nt	nt	nt	nt
O=C(NC1CCCC1)C(c1ccccc1F)N(C(=O)c1csnn1)C1CC1 (configuration not stated)	90	106	99	95	103	nt	nt	nt	nt	nt
COc1ccc([N+](=O)[O-])c(S(=O)(=O)c2ccc(Cl)cc2)n1	100	108	100	108	102	nt	nt	nt	nt	nt	Yeast autofluor=0.72;Yeast autofl DR=0.63;TORC1 bypass gr=3
COc1ccc(/C=C/C(=O)NC(=S)N2CCN(c3ccccn3)CC2)cc1	101	103	104	107	118	nt	nt	nt	nt	nt
CCn1c(=O)c(C(=O)Nc2nc3ccccc3[nH]2)c(O)c2ccccc21	84	126	67	40	176*	nt	nt	nt	nt	nt	Yeast autofluor=4.4
O=c1c2cnn(-c3ccccc3)c2ncn1Cc1ccco1	52	99	64	77	121	130	100	99	98	93	Yeast autofluor=0.1
O=C(C1CCN(S(=O)(=O)c2cccs2)CC1)N1CCCCC1	98	100	94	96	90	nt	nt	nt	nt	nt
COc1cccc(/C=N/Nc2ccc([N+](=O)[O-])cn2)c1O	97	113	97	99	156*	161*	114	94	106	91	Yeast autofluor=0.51
CC(=O)NC(c1cc(Cl)c2cccnc2c1O)C(C)C (configuration not stated)	91	85	95	95	100	nt	nt	nt	nt	nt
COc1cc(-n2nnnc2SC)c(OC)cc1Cl	107	101	101	116	103	nt	nt	nt	nt	nt
Cc1ccc(CNC(=O)c2cn(C3CCCCC3)c(=O)c3c2c2ccccc2n3C)o1	103	101	99	100	98	nt	nt	nt	nt	nt
Cc1cc(-c2cc(C(=O)NCc3ccccc3)on2)nc(NCC2CC2)n1	96	113	100	100	109	102	97	98	100	98
